# Hits are enriched below; roughly 17% of the tested compounds scored in any of these assays.
# TDP1 cell noCPT = qHTS for Inhibitors of human tyrosyl-DNA phosphodiesterase 1 (TDP1): qHTS in cells in absence of CPT | DT40 Tdp1-/- hTDP1 cells, no CPT, ATP luminescence, 48 h | Potency, µM (top dose mostly 46.2 µM), inactives show at the top dose activity change, negative = growth inhibition, actives largely listed as inhibitors | 15% of 420,000 active | AID 686978, 2013; further: on the % scale 0 is the no-effect control and ±100 the full control effect; nearly all actives have a fitted effect of over 55% in size
#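 A cellular qHTS used chicken DT40 cells lacking endogenous Tdp1 but carrying stably transfected human TDP1. Compounds were applied without camptothecin, and cell growth kinetics were judged by ATP-dependent luminescence after ≥48 hr.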
# TDP1 block = inhibitors of human tyrosyl-DNA phosphodiesterase TDP1 | Q9NUW8 | AID 485290 | 0.28% of 350,000 active | recombinant TDP1, AlphaScreen DNA substrate cleavage | Potency, µM (doses to about 130 µM), without a hit: at the top dose activity change, negative = inhibition, most hits filed as inhibitors; further: on the % scale 0 is the no-effect control and ±100 the full control effect; nearly all actives have a fitted effect of over 40% in size
# Target sequence (Q9NUW8 whole entry, looked up): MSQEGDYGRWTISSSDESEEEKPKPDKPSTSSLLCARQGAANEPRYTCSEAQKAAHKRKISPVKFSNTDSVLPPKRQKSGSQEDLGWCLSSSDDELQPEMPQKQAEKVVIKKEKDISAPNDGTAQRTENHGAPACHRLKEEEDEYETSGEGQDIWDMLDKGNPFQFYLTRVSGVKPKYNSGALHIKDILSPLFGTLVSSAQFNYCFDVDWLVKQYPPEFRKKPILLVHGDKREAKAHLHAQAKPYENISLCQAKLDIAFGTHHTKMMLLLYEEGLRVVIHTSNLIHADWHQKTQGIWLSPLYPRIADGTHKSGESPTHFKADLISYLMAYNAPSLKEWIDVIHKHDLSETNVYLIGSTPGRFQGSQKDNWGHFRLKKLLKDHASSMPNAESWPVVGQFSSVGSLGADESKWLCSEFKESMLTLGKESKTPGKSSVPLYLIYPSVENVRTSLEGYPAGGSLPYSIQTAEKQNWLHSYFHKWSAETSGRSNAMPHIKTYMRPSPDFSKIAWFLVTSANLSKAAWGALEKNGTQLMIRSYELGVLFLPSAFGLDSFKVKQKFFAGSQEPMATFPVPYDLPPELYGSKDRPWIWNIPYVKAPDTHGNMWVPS
#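 AlphaScreen read-out: signal falls as enzyme removes the 3' tyrosine-FITC from a 5'-biotinylated DNA oligo (15 nM, 5 min, RT). Enzyme was E. coli-made recombinant Tdp1 at 1 nM, exposed to compound for 15 min beforehand; beads 10 ug/ml, 10 min.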
# DT40 TDP1 CPT = growth inhibition of DT40 Tdp1-/-;hTDP1 cells with camptothecin (screen for TDP1 inhibitors) | chicken DT40 Tdp1-/-;hTDP1 cells + 20 nM CPT, ATP luminescence, 48 h | Potency, µM (top dose mostly 46.2 µM), for the others: top-dose activity change, negative = growth inhibition, hits mostly inhibitors | 12% of 420,000 active | AID 686979; further: on the % scale 0 is the no-effect control and ±100 the full control effect; nearly all actives have a fitted effect of over 55% in size
#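 Chicken DT40 Tdp1-/- cells complemented with human TDP1, 400 cells/well, exposed to compounds plus 20 nM camptothecin for at least 48 h at 37 C; viability read as ATP content by CellTiter-Glo luminescence.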
# ClpP mod = qHTS Assay for Activators of ClpP. purified B. subtilis ClpP, FRET peptide cleavage, 20 min. Potency, µM (top dose mostly 57.5 µM), without a hit: at the highest dose activity change, negative = active. AID 651965, 2013. 1.9% of 340,000 active. ATP-dependent Clp protease proteolytic subunit (Bacillus subtilis (strain 168)), P80244; active means well fitted falling curve with a large enough effect; inconclusive means small, poorly fitted or top-dose-only effect; inactive means no such curve, though single readings can be large or run the other way; further: the source files actives as falling curves though it sought activators and does not explain the sign; nearly all actives have a fitted effect of over 65% in size
#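 ClpP 10 microg/mL final, pH 8 Tris/KCl buffer with BSA, glycerol, Tween-20; compound pinned in; FRET-FV substrate; RT 20 min; Ex320/Em430; ΔFRET vs ADEP 5.8 microM, DMSO, no enzyme.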
# Active calls of the source: *; ? = inconclusive; . = not tested or not shown. Unless noted, the call rests on the fitted dose curve; in most records, active means well fitted curve in the direction sought with a large enough effect; inconclusive means small, poorly fitted or top-dose-only effect, or another doubt; inactive means no such curve, though single readings can be large; an effect the other way counts as inactive or inconclusive. Potency means the concentration at half of the fitted maximal effect.
SMILES,TDP1 cell noCPT,TDP1 block,DT40 TDP1 CPT,ClpP mod
O=C(Nc1ccc(Oc2ccccc2)cc1)c1ccc2sc([C@H]3C[C@H](O)[C@@H](CO)O3)nc2c1,20.6µM*,.,?,-20.9%
Cc1ccc(NC(=O)CCC(=O)N/N=C/c2ccccc2O)cc1,14.6µM*,.,10.3µM*,-9.3%
CC(NC(=O)c1ccc([N+](=O)[O-])cc1[N+](=O)[O-])c1ccc(-c2ccccc2)cc1 (stereo not given),13µM*,1.9%,13µM*,-9.5%
CS(=O)(=O)N(Cc1ccc(C(=O)NN=C2CCCCCC2)cc1)c1ccccc1,?,5.4%,?,31.6µM*
O=C(N/N=C/c1cccs1)c1n[nH]c2c1CCC2,3.66µM*,3.0%,4.11µM*,0.7%
C[C@H](NC(=O)N1CCn2c1nc1ccccc12)C(=O)NC1CC1,15.9%,1.2%,0.0%,-0.2%
CN1CCCC1CCOC(C)(c1ccccc1)c1ccc(Cl)cc1 (stereo not given),16.4µM*,8.0%,?,-3.5%
N/C(=N\OC(=O)CC1CCCCC1)c1ccc(Cl)cc1,8.9%,-8.9%,-1.6%,-1.5%
O=C(CC[C@H]1O[C@@H](n2ccc(=O)[nH]c2=O)[C@H](O)[C@@H]1O)NC1CCN(Cc2ccccc2)C1 (stereo not given in full),-1.4%,.,19.0%,1.2%
CN(C)CC1CCC/C(=C\c2ccc(OC(=O)c3ccc(Cl)cc3)cc2)C1=O (stereo not given),0.411µM*,.,0.517µM*,-3.0%
O=C(Cc1cccc(NC(=O)C2CCN(C(=O)C3CCC3)CC2)c1)Nc1cccc(C(=O)N2CCCC2)c1,4.7%,0.2%,-11.7%,-0.5%
CC1CCC(C(C)C)C(OCC(O)CNC(C)c2ccccc2)C1 (stereo not given),14.6µM*,-8.0%,?,.
COC(=O)C1=C(C)N(CC2CC2)C(=NCc2cccc(C(F)(F)F)c2)N[C@H]1c1ccccc1,11.6µM*,0.0%,10.3µM*,1.8%
CC1CC(C)CN(CCCNS(=O)(=O)c2ccc3c(c2)oc(=O)n3C)C1 (stereo not given),17.3%,0.5%,13.6%,8.4%
Cc1ccc(SCC(=O)Nc2ccc3oc(-c4cccc(Cl)c4)nc3c2)cc1,20.6µM*,-1.6%,?,3.8%
COc1ccc(NC(=O)N2CC3(CCN(C(=O)c4c(C)noc4C)CC3)C2)cc1,-13.9%,.,18.8%,.
COCCCNCCOc1ccccc1-c1ccccc1,?,-2.4%,12.8%,-1.3%
COc1cc(-c2coc3c(C(=O)NCc4ccc(N(C)C)cc4)cccc23)ccc1O,?,.,16.4µM*,1.6%
CC1CCN(c2c(NCC3CCC(C(=O)N4CCc5ccccc5C4)CC3)c(=O)c2=O)CC1 (stereo not given),?,0.0%,?,0.5%
Cc1coc2cc3oc(=O)c(CCC(=O)NCc4ccccc4Cl)c(C)c3cc12,-1.5%,0.0%,-18.6%,-20.5%
CC1(C(=O)NCc2cccs2)Cc2c(-c3ccc4c(c3)OCO4)ccnc2O1 (stereo not given),2.31µM*,.,1.3µM*,4.0%
CCOC(=O)c1nc(C)sc1-c1ccnn1S(=O)(=O)c1cccc(Cl)c1,-23.0%,-2.6%,-5.3%,.
Cc1cc(N2CCOCC2)n2nc(-c3cccc(F)c3)cc2n1,-8.7%,0.2%,-21.3%,?
CC(C)C(=O)NC(c1cccc([N+](=O)[O-])c1)c1c(O)ccc2ccccc12 (stereo not given),-12.1%,-7.6%,4.3%,.
O=c1oc2cc(OCCO)ccc2c2c1CCCC2,12.1%,1.6%,11.8%,4.2%
COc1cccc2sc(=NC(=O)CS(=O)(=O)c3ccccc3)n(C)c12,14.6µM*,.,?,-2.9%
CN1CCN(C(=O)c2cc3nc(-c4ccco4)cc(C(F)(F)F)n3n2)CC1,-26.1%,5.6%,9.4%,.
COc1cc(C2C(C#N)=C(N)N(c3sc4c(c3C#N)CCCC4)C3=C2C(=O)CC(C)(C)C3)cc(OC)c1OC (stereo not given),16.4µM*,2.1%,20.6µM*,-0.9%
Fc1ccc(C(CCNCc2ccccn2)c2ccc(Cl)cc2)cc1 (stereo not given),18.4µM*,.,?,2.3%

# Source: PubChem BioAssay
